# Source: PubChem BioAssay (Tox21)
# Results filed as inconclusive are left out. Where a call stands in place of a potency, no number is given. Active and inactive are the calls of the source. Calls come from the whole dose curve; as a rule, active = well fitted curve in the direction sought with a large enough effect in the repeat runs; inconclusive = weak or mixed curves; inactive = no such curve, though single readings can be large; an effect the other way counts as inactive or inconclusive.
# Tested on: not listed separately
# Assay: qHTS assay to identify small molecule agonists of the retinoic acid receptor (RAR) signaling pathway (AID 1159553); note: potency is the fitted concentration of half-maximal effect
# Conditions: C3RL4 RARE luciferase reporter, agonist, 6 h; series mostly up to 73.3 µM
# Summary of the method: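 Compounds dissolved in DMSO were pinned onto C3RL4 cells seeded the previous day, and plates were held 6 hr at 37 C. RARE-driven luciferase output was then read by luminescence.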
row,SMILES,Potency
1,N#CCc1ccccc1[N+](=O)[O-],inactive
2,Cc1ccccc1Br,inactive
3,CCCCCC[C@@H](CCC)C(=O)O,inactive
4,CCC(=O)c1cccc(Cl)c1,inactive
5,COc1ccc(N=[N+]([O-])c2ccc(OC)cc2)cc1,27 nM (active)
6,C(=C(c1ccccc1)c1ccccc1)c1ccccc1,inactive
7,CCCCc1ccc2cccc(S(=O)(=O)O)c2c1,inactive
8,O=C(O)Cc1cc(I)c(Oc2cc(I)c(O)c(I)c2)c(I)c1,inactive
9,COC(=O)C1=C(C)NC(C)=C(C(=O)OCC(C)=O)C1c1ccccc1[N+](=O)[O-] (stereo unspecified),inactive
10,CC(C)c1cccc(C(C)C)c1N,inactive
11,C1C2OC2C2C1C1CC2C2OC12 (stereo unspecified),inactive
12,NC1CCN(c2cccc(Cl)n2)CC1,inactive
13,COC(=O)c1ccc(C(=O)OC)c(C(=O)OC)c1,inactive
14,OCCCCCCO,inactive

# Tested on: not listed separately
# Assay: qHTS assay to identify small molecule antagonists of the estrogen related receptor (ERR) signaling pathway from Tox21 library - cell viability counter screen (AID 1224834); note: nearly all actives have a fitted effect of over 30% in size
# Conditions: ERR reporter cells viability, CellTiter-Fluor, 17.5 h; series mostly up to 92.4 µM
# Summary of the method: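 In this quantitative HTS format, ERR cells receive compounds in DMSO and are incubated for 17.5 h at 37 C. Live-cell protease activity is then detected with CellTiter-Fluor.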
SMILES,Potency,"viability change, negative = cytotoxic"
Cn1cnc2c(=O)[nH]c(N)nc21,inactive,–
N#CCc1ccccc1[N+](=O)[O-],inactive,–
CN(C)CCOC(c1ccc(Cl)cc1)c1ccccn1 (stereo unspecified),inactive,–
NC(=S)Nc1cccc2ccccc12,–,1.64% [at 8.39 µM] (inactive)
CC(C)[N+](C)(C)CC(O)COc1cccc2ccccc12 (stereo unspecified),inactive,–
Cc1ccccc1Br,inactive,–
COc1cccc(OC)c1,inactive,–
CCCc1ccc(N)cc1,inactive,–
C=C(C)C(=O)NCCC[N+](C)(C)C,inactive,–
Nc1cc(N)cc(C(=O)O)c1,inactive,–
CC(CCO)CCCC(C)(C)O (stereo unspecified),inactive,–
c1ccc2cnncc2c1,inactive,–
CCCCCC[C@@H](CCC)C(=O)O,inactive,–
CCCCOCC(C)OCC(C)O (stereo unspecified),inactive,–
O=C(O)/C=C/c1ccc(/C=C/C(=O)O)cc1,inactive,–
CCC(=O)c1cccc(Cl)c1,inactive,–
CC(C)=CC(=O)O,inactive,–
NS(=O)(=O)c1cc2c(cc1C(F)(F)F)NC(Cc1ccccc1)NS2(=O)=O (stereo unspecified),inactive,–
COc1ccc(N=[N+]([O-])c2ccc(OC)cc2)cc1,inactive,–

SMILES,Potency,"viability change, negative = cytotoxic"
C(=C(c1ccccc1)c1ccccc1)c1ccccc1,inactive,–
CO[Si](CCCNCCC[Si](OC)(OC)OC)(OC)OC,inactive,–
CC(C=O)Cc1ccc(C(C)C)cc1 (stereo unspecified),inactive,–
CCCCc1ccc2cccc(S(=O)(=O)O)c2c1,inactive,–
CCC(C)(C)C1CCC(OC)CC1 (stereo unspecified),inactive,–
O=C(O)Cc1cc(I)c(Oc2cc(I)c(O)c(I)c2)c(I)c1,inactive,–
C=C(C)[C@H]1CC=C(C)CC1,inactive,–
COC(=O)C1=C(C)NC(C)=C(C(=O)OCC(C)=O)C1c1ccccc1[N+](=O)[O-] (stereo unspecified),inactive,–
N#CCN(CC#N)CCN(CC#N)CC#N,inactive,–
C[N+](C)(C)CC[N+]1(C)Cc2c(Cl)c(Cl)c(Cl)c(Cl)c2C1,inactive,–
C=CC(=O)N1CCOCC1,inactive,–
CC(C)c1cccc(C(C)C)c1N,inactive,–
C1C2OC2C2C1C1CC2C2OC12 (stereo unspecified),inactive,–
NC1CCN(c2cccc(Cl)n2)CC1,inactive,–
COC(=O)CCCCCCCCC(=O)OC,inactive,–
COC(=O)c1ccc(C(=O)OC)c(C(=O)OC)c1,inactive,–
OCCCCCCO,inactive,–
CC(=O)c1ccc(C)cc1,inactive,–

# Target: Luciferin 4-monooxygenase (Photinus pyralis) (UniProt P08659)
# Assay: qHTS assay to identify small molecule inhibitors of firefly luciferase (AID 1224835); note: nearly all actives have a fitted effect of over 25% in size; note: potency is the fitted concentration of half-maximal effect
# Conditions: purified P. pyralis luciferase, luminescence inhibition; series mostly up to 115 µM
# Summary of the method: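 Quantitative HTS format; KM concentrations of both substrates. Purified P. pyralis FLuc activity quantified from luminescence images.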
# Luciferin 4-monooxygenase (Photinus pyralis), sequence (P08659 whole entry, looked up): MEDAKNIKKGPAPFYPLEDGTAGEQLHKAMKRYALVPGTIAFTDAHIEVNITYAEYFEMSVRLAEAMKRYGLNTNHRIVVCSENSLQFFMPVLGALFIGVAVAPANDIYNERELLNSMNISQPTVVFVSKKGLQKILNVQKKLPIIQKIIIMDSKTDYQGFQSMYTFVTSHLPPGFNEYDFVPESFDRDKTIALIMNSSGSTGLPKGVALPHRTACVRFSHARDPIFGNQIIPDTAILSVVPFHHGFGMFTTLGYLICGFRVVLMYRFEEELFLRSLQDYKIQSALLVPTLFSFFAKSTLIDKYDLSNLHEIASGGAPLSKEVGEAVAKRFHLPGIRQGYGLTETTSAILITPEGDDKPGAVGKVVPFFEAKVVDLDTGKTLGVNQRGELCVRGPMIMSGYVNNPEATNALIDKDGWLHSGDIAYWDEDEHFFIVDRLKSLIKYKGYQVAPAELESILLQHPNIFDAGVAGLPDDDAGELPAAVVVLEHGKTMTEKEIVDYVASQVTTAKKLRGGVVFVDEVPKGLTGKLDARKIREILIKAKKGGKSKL
SMILES,Potency,"activity change, negative = inhibition"
Cn1cnc2c(=O)[nH]c(N)nc21,inactive,–
N#CCc1ccccc1[N+](=O)[O-],inactive,–
CN(C)CCOC(c1ccc(Cl)cc1)c1ccccn1 (stereo unspecified),inactive,–
NC(=S)Nc1cccc2ccccc12,–,2.89% [at 10.5 µM] (inactive)
CC(C)[N+](C)(C)CC(O)COc1cccc2ccccc12 (stereo unspecified),inactive,–
Cc1ccccc1Br,inactive,–
COc1cccc(OC)c1,inactive,–
C=C(C)C(=O)NCCC[N+](C)(C)C,inactive,–
Cc1ccc(N)cc1[N+](=O)[O-],inactive,–
Nc1cc(N)cc(C(=O)O)c1,inactive,–
CC(CCO)CCCC(C)(C)O (stereo unspecified),inactive,–
c1ccc2cnncc2c1,inactive,–
CCCCCC[C@@H](CCC)C(=O)O,inactive,–
CCCCOCC(C)OCC(C)O (stereo unspecified),inactive,–
O=C(O)/C=C/c1ccc(/C=C/C(=O)O)cc1,inactive,–
CCC(=O)c1cccc(Cl)c1,inactive,–
CC(C)=CC(=O)O,inactive,–
NS(=O)(=O)c1cc2c(cc1C(F)(F)F)NC(Cc1ccccc1)NS2(=O)=O (stereo unspecified),inactive,–

SMILES,Potency,"activity change, negative = inhibition"
COc1ccc(N=[N+]([O-])c2ccc(OC)cc2)cc1,222 nM (active),–
C(=C(c1ccccc1)c1ccccc1)c1ccccc1,inactive,–
CO[Si](CCCNCCC[Si](OC)(OC)OC)(OC)OC,inactive,–
CC(C=O)Cc1ccc(C(C)C)cc1 (stereo unspecified),inactive,–
CCCCc1ccc2cccc(S(=O)(=O)O)c2c1,inactive,–
CCC(C)(C)C1CCC(OC)CC1 (stereo unspecified),inactive,–
C=C(C)[C@H]1CC=C(C)CC1,inactive,–
COC(=O)C1=C(C)NC(C)=C(C(=O)OCC(C)=O)C1c1ccccc1[N+](=O)[O-] (stereo unspecified),inactive,–
N#CCN(CC#N)CCN(CC#N)CC#N,inactive,–
C[N+](C)(C)CC[N+]1(C)Cc2c(Cl)c(Cl)c(Cl)c(Cl)c2C1,inactive,–
C=CC(=O)N1CCOCC1,inactive,–
CC(C)c1cccc(C(C)C)c1N,inactive,–
C1C2OC2C2C1C1CC2C2OC12 (stereo unspecified),inactive,–
NC1CCN(c2cccc(Cl)n2)CC1,inactive,–
COC(=O)CCCCCCCCC(=O)OC,inactive,–
OCCCCCCO,inactive,–
CC(=O)c1ccc(C)cc1,inactive,–
